Source: PubChem BioAssay (EPA / NIEHS)
Records with an inconclusive call do not appear. The source made the active and inactive calls. Rule for the calls: active = hit-call score of the fitted dose curve at least 0.9, where 1 is the maximum; inconclusive = response in the unintended direction; inactive = score below 0.9.

Assay: Tanguay_ZF_120hpf_SWIM_legacy: (Legacy) Oregon State University Tanguay Lab 120 Hour Post-fertilization zebrafish Assay for Swim Bladder Malformation (AID 2283654);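 note: swim bladder malformation in each larva scored yes or no under brightfield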
Method: Tanguay_ZF_120hpf_legacy is a whole embryo, multiplexed endpoint assay using zebrafish larvae exposed for 120 hours post fertilization on a 96-well plate.Tanguay_ZF_120hpf_SWIM_legacy is one of one assay component(s) measured or calculated from the Tanguay_ZF_120hpf_legacy assay. It is designed to make measurements of zebrafish development as detected with brightfield microscopy of developing zebrafish embryos.Data from the assay component Tanguay_ZF_120hpf_SWIM_legacy was analyzed into 1 assay endpoints. This assay endpoint, Tanguay_ZF_120hpf_SWIM_legacy, was analyzed in the positive analysis fitting direction relative to DMSO as the negative control and baseline of activity. Using a type of morphology reporter, gain-of-signal activity can be used to understand changes in developmentals as they relate to the whole embryo. To generalize the intended target to other relatable targets, this assay endpoint is annotated to the zebrafish development intended target family, where the subfamily is swim bladder morphogenesis.
Zebrafish husbandry: Tropical 5D wild-type adult zebrafish were housed in at an approximate density of 1000 per 100 gallon tank at the Sinnhuber Aquatic Research Laboratory, Oregon State University, Corvallis, OR. Each tank was kept at standard laboratory conditions of 28C on a 14-h light/10-h dark photoperiod in fish water consisting of reverse osmosis water supplemented with a commercially available salt (Instant Ocean). Spawning funnels were placed into the tanks the night prior, and embryos were collected and staged. To increase bioavailability, the chorion was enzymatically removed using pronase (63.6mg/ml, >/= 3.5U/mg, Sigma-Aldrich: P5147) at 4 hours post fertilization (hpf) using a custom automated dechorionator.Chemical exposures: Six hpf dechorionated embryos were placed 1 embryo per well in a 96-well plate prefilled with 90 ul of EM using automated embryo placement systems (AEPS). Ten microliters of each row of dilution plate 2 was added to 2 exposure plates. The final DMSO concentration used was 0.64% (vol/vol). Thirty-two embryos were also exposed to 5uM trimethyltin chloride (positive control). Plates were sealed to prevent evaporation and foil covered to reduce light exposure and kept in a 28C incubator. Embryos were statically exposed until 120 hpf. At 24 hpf, embryos were assessed for photomotor response using a custom photomotor response analysis tool (PRAT) and for developmental toxicity endpoints (MO24: mortality at 24 hpf, DP: developmental progression, SM: spontaneous movement, and NC: notochord distortion). At 120 hpf, locomotor activity was measured using Viewpoint Zebralab and assessed for 18 endpoints. Zebrafish acquisition and analysis program (ZAAP), a custom program designed to inventory, acquire, and manage zebrafish data, was used to collect developmental endpoints as either present or absent (i.e., binary responses were recorded). If mortality occurred for an embryo (at either 24 or 120 hpf), the non-mortality endpoints were not measured.
With `CCCCCCCCCCCCc1cccc(S(=O)(=O)O)c1` the outcome was “inactive”.
With `COc1ccccc1N` the outcome was “inactive”.
For `Oc1c(Cl)cc(Cl)cc1Cl`, the outcome was “inactive”.
In the case of `O=C(N[C@H]1CN2CCC1CC2)c1ccc2c(c1)OCCO2`, the outcome is reported as “inactive”.
For `N#Cc1cccnc1`, the outcome was “inactive”.
For `Oc1cc(Cl)c(Cl)cc1Cl`, the outcome was “inactive”.
With `CC(C)(C)c1ccccc1O` the outcome was “inactive”.
For `O=C(O)C1(c2ccc3c(c2)OC[C@H](Cc2ccc(-c4ccccc4)cc2)[C@H]3O)CCCC1`, the outcome was “inactive”.
With `OCCN(CCO)CCO` the outcome was “inactive”.
For `Clc1cccc(Cl)c1Cl`, the outcome was “inactive”.
With `CC(C)O.CC(C)O.OCCN(CCO)CCO.OCCN(CCO)CCO.[Ti]` the outcome was “inactive”.
For `Clc1cccc(Cl)c1`, the outcome was “inactive”.
With `Cc1cc(C)cc(C)c1` the outcome was “inactive”.
In the case of `CN(C)C(=S)S`, the outcome is reported as “inactive”.
